Screening data from PubChem.
Tau fluor counter = counter-screen for tau fibril formation inhibitors. tau K18 P301L Alexa594 fluorescence, heparin fibrillization. Potency, µM (titrated, usually from 57.7 µM), without a hit: at the highest dose activity change, negative = decrease. hit rate 0.93% among 280,000. AID 1463; note: potency is the fitted concentration of half-maximal effect; % is set by controls: 0 for no effect and ±100 for the full control effect; nearly all actives have a fitted effect of over 55% in size
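Human K18 P301L tau (15 uM unlabeled plus 0.24 uM Alexa 594-labeled, final) in 100 mM sodium acetate pH 7 was mixed with compound and 20 uM heparin and incubated 6 hr at 37 C.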
Tau fibril ThT = blocks human tau fibril formation measured by thioflavin T; hit rate 2.1% among 270,000; Potency, µM (highest dose often 57.4 µM), inactives show at the top dose activity, negative = inhibition, most hits filed as inhibitors; recombinant tau K18 P301L (four-repeat tau fragment), heparin-induced fibrillization, ThT fluorescence; note: potency is the fitted concentration of half-maximal effect; % is set by controls: 0 for no effect and ±100 for the full control effect; nearly all actives have a fitted effect of over 55% in size
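Heparin-induced fibrillization of the P301L-mutant K18 repeat-domain fragment of human tau was followed by ThT binding in quantitative high-throughput format.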
Tau fibril FP = inhibitors of human tau fibril formation; P10636; hit rate 0.39% among 280,000; K18 P301L tau heparin fibrillization, Alexa594 FP, 6 h; Potency, µM (series often up to 57.7 µM), inactives show at the highest dose activity, negative = inhibition, usual class: inhibitors; note: potency is the fitted concentration of half-maximal effect; % is set by controls: 0 for no effect and ±100 for the full control effect; nearly all actives have a fitted effect of over 55% in size
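Human K18 P301L fragment (15 uM unlabeled plus 0.24 uM Alexa 594-labeled) in 100 mM sodium acetate pH 7 with compound, aggregation induced by 20 uM heparin for 6 hr at 37 C. ThT (30 uM) added for 1 hr, then Alexa 594 FP read.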
FBPA coupling cs = counter-screen for Giardia aldolase inhibitors: coupling enzyme system; AID 2472; hit rate 0.67% among 290,000; activity change, negative = inhibition, % at 58.2 µM, hits read low; coupling enzyme system counterscreen, AmpLite Red fluorescence; in the data active = activity change below about -30%; note: % is set by controls: 0 for no effect and ±100 for the full control effect
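Coupling enzymes only (glyceraldehyde-3-phosphate) + compound, at 57.5 uM final, 10 min RT; add substrate/coupling/AmpLite Red mix, 20 min RT; fluorescence ex 525/em 598 nm. Actives flag coupling-system interference.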
USP1 inh = inhibitors of human USP1/UAF1 deubiquitinase; Potency, µM (highest dose often 57.1 µM), for inactives: top-dose activity change, negative = inhibition, usual class: inhibitors; recombinant USP1/UAF1, Ub-Rhodamine cleavage fluorescence; hit rate 0.23% among 390,000; O94782; note: potency is the fitted concentration of half-maximal effect; % is set by controls: 0 for no effect and ±100 for the full control effect; nearly all actives have a fitted effect of over 60% in size
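In this screen, compounds sit with the deubiquitinase complex (1nM) for 15 min at room temperature before Ub-Rho is added at 150nM final. Fluorescence rise is then followed for 6 reads every 60 seconds.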
Casp1 confirm = confirmation of allosteric or competitive inhibitors of human caspase-1; shares compounds with FBPA coupling cs; purified caspase-1, fluorogenic substrate cleavage; Potency, µM (top dose mostly 57.5 µM), for the others: at the top dose activity change, negative = inhibition, usual class: inhibitors; hit rate 20% among 60; active = well fitted inhibition curve with a large enough effect in the main read-out, with a control signal flat; inconclusive = small, poorly fitted or top-dose-only effect, or a change in a side signal; inactive = no such curve, though single readings can be large or run the other way
CASP7 inh CRC = confirmation of allosteric or competitive inhibitors of human caspase-7. shares compounds with FBPA coupling cs. recombinant caspase-7, fluorogenic substrate cleavage. Potency, µM (doses to about 57.5 µM), without a hit: top-dose activity change, negative = inhibition, most hits filed as inhibitors. 60 tested, under 10 active. AID 897; active = well fitted inhibition curve with a large enough effect in the main read-out, with a control signal flat, not every such curve was filed as active; inconclusive = small, poorly fitted or top-dose-only effect, or a change in a side signal; inactive = no such curve, though single readings can be large or run the other way
Casp7 cysteine = caspase-7 inhibition with cysteine present; Potency, µM (doses to about 57.5 µM), without a hit: at the highest dose activity change, negative = inhibition, most hits filed as inhibitors; 60 tested, under 10 active; caspase-7 enzyme with cysteine, fluorogenic substrate, redox counterscreen; shares compounds with FBPA coupling cs; active = well fitted inhibition curve with a large enough effect in the main read-out, with a control signal flat; inconclusive = small, poorly fitted or top-dose-only effect, or a change in a side signal; inactive = no such curve, though single readings can be large or run the other way
CASP1 redox cys = inhibits caspase-1 in cysteine buffer, redox counter-screen | AID 929 | Potency, µM (doses to about 57.5 µM), for the others: top-dose activity change, negative = inhibition, usual class: inhibitors | 60 tested, under 10 active | recombinant caspase-1, fluorogenic substrate, cysteine buffer | shares compounds with FBPA coupling cs; active = well fitted inhibition curve with a large enough effect in the main read-out, with a control signal flat; inconclusive = small, poorly fitted or top-dose-only effect, or a change in a side signal; inactive = no such curve, though single readings can be large or run the other way
Starred values were filed as active, the others as inactive; ! = a repeat was not active; [ ] = dose if it differs, or a comment. Most compounds without a hit are left out; they make up all but 2.3% or so of the library. Unless noted, calls come from the whole dose curve; as a rule, active = well fitted curve in the direction sought with a large enough effect; inconclusive = small, poorly fitted or top-dose-only effect, or another doubt; inactive = no such curve, though single readings can be large; an effect the other way counts as inactive or inconclusive.

Screening CCn1nc(-c2cccs2)nc2c(=O)n(C)c(=O)nc1-2 returned Tau fluor counter -22%, Tau fibril ThT 18µM*, Tau fibril FP inconclusive, FBPA coupling cs -69*, USP1 inh 0.22µM*, Casp1 confirm 0.32µM*, CASP7 inh CRC 0.63µM*, Casp7 cysteine -11% and CASP1 redox cys -4%.
For COC(=O)[C@@]1(C#N)[C@@H]2C=CC(C(C)=O)=CN2[C@@H](C(N)=O)[C@@H]1c1ccc(F)cc1 the results were Tau fluor counter -11%, Tau fibril ThT -21%, Tau fibril FP -6%, FBPA coupling cs -8 and USP1 inh 28µM*.
For O=C(O)c1cc[c]([Hg][Cl])cc1 the results were Tau fluor counter -8%, Tau fibril ThT inconclusive, Tau fibril FP -12%, USP1 inh -24%, Casp1 confirm 10µM*, CASP7 inh CRC -14%, Casp7 cysteine -25% and CASP1 redox cys 2.5µM*.
Screening COc1cc2c(cc1O)-c1c(O)c(OC)cc3c1[C@H](C2)N(C)CC3 returned Tau fluor counter inconclusive, Tau fibril ThT 28µM*, Tau fibril FP inconclusive, FBPA coupling cs -28, Casp1 confirm -14%, CASP7 inh CRC -5%, Casp7 cysteine -6% and CASP1 redox cys 3%.
`CCCOP(=O)(OCCC)C(NC(=O)c1cc(OC)c(OC)c(OC)c1)c1ccccc1` (stereo unspecified) gave Tau fluor counter -5%, Tau fibril ThT -7%, Tau fibril FP -2%, FBPA coupling cs 3 and USP1 inh -13%.
For CC(C)[C@@]1(NC(=O)[C@@H]2C[C@H]3c4cccc5[nH]cc(c45)C[C@@H]3N(C)C2)O[C@]2(O)[C@H]3CCCN3C(=O)CN2C1=O the results were FBPA coupling cs 0.
Screening Cc1cc(OC(=O)N(C)C)n(-c2ccccc2)n1 returned Tau fluor counter -3%, Tau fibril ThT -6%, Tau fibril FP 2%, FBPA coupling cs 3 and USP1 inh -25%.
Screening O=C1/C(=C\c2ccccc2)C[C@@]2(O)[C@H]3Cc4ccc(O)c5c4[C@@]2(CCN3CC2CC2)[C@H]1O5 returned Tau fluor counter 0%, Tau fibril ThT -16% and Tau fibril FP -9%.
For CN1C[C@@H](CO)C=C2c3cccc4[nH]cc(c34)CC21 (stereo partly specified) the results were Tau fluor counter inconclusive, Tau fibril ThT inconclusive, Tau fibril FP -7% and FBPA coupling cs -1.
For COc1ccc(N2C(=O)NC(=O)/C(=C/c3ccc([N+](=O)[O-])s3)C2=O)cc1 the results were Tau fluor counter inconclusive, Tau fibril FP 32µM*, FBPA coupling cs -4 and USP1 inh 22µM*.
CN1CCCCC1Cn1cc(C(=O)c2cc([N+](=O)[O-])ccc2I)c2ccccc21 (stereo unspecified) was read as FBPA coupling cs 0.
For CCN1CC2(OC(=O)c3ccccc3NC(C)=O)CCC(OC)[C@]34C1[C@H](CC23)[C@@]1(O)C[C@H](OC)[C@H]2CC4C1(O)[C@H]2OC (stereo partly specified) the results were FBPA coupling cs 1.
O=C1NC(=O)C(=Cc2ccc(Oc3ccc([N+](=O)[O-])cc3)cc2)C(=O)N1 was read as Tau fluor counter -8%, Tau fibril ThT 13µM*, Tau fibril FP inconclusive, FBPA coupling cs -14 and USP1 inh -20%.
